Measurements as given in PubChem BioAssay (NCI).
About 83,000 compounds went through this panel and 20% of them were active in at least one assay; those are over-represented in the sample as a whole.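 A percent growth of 40 corresponds to 60% growth inhibition; 0 means no net growth; -100 means all cells died. Active threshold: below 10.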 A number with no mark means an inactive call. Activity calls are given as the source filed them.

Tests used:
Test in all cases: NCI-60 one-dose screen, 48 h (100 = growth as untreated, 0 = no growth, -100 = all killed)
[1] = system: SR leukemia; details: 10 µM unless noted
[2] = system: RPMI-8226 leukemia; details: 10 µM unless noted
[3] = system: OVCAR-8 ovarian; details: 10 µM unless noted
[4] = system: OVCAR-5 ovarian; details: 10 µM unless noted
[5] = system: OVCAR-4 ovarian; details: 10 µM
[6] = system: SK-OV-3 ovarian; details: 10 µM unless noted
[7] = system: IGROV1 ovarian; details: 10 µM unless noted
[8] = system: HS 578T breast; details: 10 µM unless noted
[9] = system: NCI/ADR-RES ovarian; details: 10 µM unless noted
[10] = system: T-47D breast; details: 10 µM unless noted
[11] = system: BT-549 breast; details: 10 µM unless noted
[12] = system: MDA-MB-435 melanoma; details: 10 µM unless noted
[13] = system: SW-620 colon; details: 10 µM unless noted
[14] = system: MCF7 breast; details: 10 µM unless noted
[15] = system: HCT-116 colon; details: 10 µM unless noted
[16] = system: HCC-2998 colon; details: 10 µM unless noted
[17] = system: KM12 colon; details: 10 µM unless noted
[18] = system: OVCAR-3 ovarian; details: 10 µM unless noted

Structure (SMILES)	growth [1]	growth [2]	growth [3]	growth [4]	growth [5]	growth [6] [%]	growth [7]	growth [8] [%]	growth [9]	growth [10]	growth [11] [%]	growth [12]	growth [13]	growth [14]	growth [15]	growth [16]	growth [17] [%]	growth [18]
O=C(Nc1cccc(C2=NCCN2)c1)c1cccc(C(=O)Nc2cccc(C3=NCCN3)c2)c1	92.3%	94.3%	101%	95.7%	94.7%	104	99.1%	98.4	98.8%	96.7%	110	98.8%	98.2%	88.4%	99.7%	107%	101	–
O=S(=O)(c1ccc(N/N=C\c2ccccc2Cl)cc1)c1ccc(N/N=C/c2ccccc2Cl)cc1	88.5%	-16.1% (active)	86.5%	82.6%	84.1%	98	73.8%	83	84.5%	76.3%	78.6	86.9%	87.6%	68%	80.8%	103%	69.9	–
CCOC(=O)C1=C(C(=O)c2ccc(Br)cc2)C(c2ccc(Br)cc2)NC(=S)N1 (centres undefined)	108%	111%	97.8%	108%	107%	110	92%	–	103%	94.5%	101	107%	101%	102%	89.8%	106%	97.5	105%
CCOc1cccc2c(NC(C)CCCN(CC)CC)c(C)cnc12 (centres undefined)	96.6%	107%	103%	106%	108%	95.8	102%	–	114%	–	99.8	101%	96.6%	97.7%	93.4%	115%	99.1	110%
COc1ccc2nc3c(cc2c1)C(=O)CC(c1ccccc1)C3 (centres undefined)	17.7%	55.4%	39%	61.2%	92.7%	52.2	35.8%	–	13.2%	–	51.7	-67.7% (active)	17.8%	56.2%	11.1%	91.3%	10.8	-7.18% (active)
O=[N+]([O-])c1cccc(/C=C/c2ccc3ccccc3n2)c1	78.2%	90.7%	57.1%	130%	38.9%	70.8	79.9%	–	71.2%	79.5%	73.7	79.8%	85.5%	–	82.4%	81%	82.7	88.5%
COc1ccc2nc3c(cc2c1)C(=O)CC(C(F)(F)F)C3 (centres undefined)	16.4%	93.3%	40%	57.7%	95.7%	56.8	36.6%	–	18.9%	41.1%	61	-47.7% (active)	41.5%	83.1%	11.9%	84%	11.6	5.3% (active)
N#C/C(=C(/O)CCCO)c1nc2ccccc2c(=O)[nH]1	90.9%	91.1%	107%	92.5%	104%	105	109%	102	95%	101%	109	168%	108%	86.6%	98.9%	73.5%	100	–
COc1ccc(C(=O)/C=C/c2ccccn2)c(O)c1	-1.93% (active)	6.35% (active)	92.6%	96.3%	92.1%	98.6	46.8%	87.5	94%	61.6%	76.5	77.3%	43.4%	15.9%	76.5%	93.6%	51.1	–
Cc1nc(-c2ccccc2)sc1CC#N	91.6%	109%	108%	105%	113%	108	102%	–	109%	103%	113	–	103%	102%	108%	109%	107	116%
O=C1C(Cl)=C(Nc2ccc3cn[nH]c3c2)C(=O)c2ccccc21	-52% (active)	-54.7% (active)	-58.2% (active)	-37.9% (active)	-98.9% (active)	87.2	-83.5% (active)	–	-67.5% (active)	-52.3% (active)	–	–	-86% (active)	-68.3% (active)	-98.6% (active)	-83% (active)	28	-100% (active)
COc1ccc(-c2cc(-c3ccccc3)nc(SCCCCCC(=O)NO)n2)cc1	21.9%	21.2%	36.1%	41.4%	80.1%	50.3	51.7%	–	56.9%	22.7%	–	37.5%	29.7%	49.8%	21.6%	78.8%	70.8	65%
CCCCN(CC)CC(CC)Nc1cc(OC)cc2cccnc12 (centres undefined)	113%	105%	103%	103%	115%	127	–	–	101%	110%	110	102%	108%	98.5%	105%	–	107	107%
CCOC(CNC(=O)c1cccc([N+](=O)[O-])c1)OCC	95.4%	141%	95.3%	101%	109%	108	–	–	97.9%	92.1%	60.5	103%	102%	87.2%	–	–	112	96.5%
CC1(C)C(=NO)C(C)(C)C1=NO	103%	76.2%	113%	103%	115%	125	–	–	106%	121%	116	–	100%	106%	103%	98%	118	117%
Cc1cccc([N+](=O)[O-])c1I	128%	99.6%	98.2%	98.9%	110%	115	–	113	109%	–	110	103%	108%	–	112%	101%	112	118%
Cc1ccc(S(=O)(=O)N/N=C2\CC3CCC2(C)C3(C)C)cc1 (centres undefined)	105%	97.4%	88.8%	83.4%	104%	114	–	120	213%	105%	–	103%	99.3%	90.3%	104%	748%	95.4	103%
O=C(N/N=C/c1c(Cl)cccc1Cl)c1cccc(Nc2ccnc(C(F)(F)F)c2)c1	106%	70.1%	89.9%	108%	69.3%	102	–	107	102%	37%	90.8	78.9%	99%	–	77.2%	89.1%	108	137%
Nc1ccc(Cl)c([N+](=O)[O-])c1	90.1%	97.8%	101%	86%	97.4%	108	–	110	105%	91.9%	95.1	–	104%	101%	97.7%	94.4%	96.1	114%
